Our source for the z-score values is PubChem BioAssay.

Molecules are shown by their SMILES. Where “and” joins values, the source holds several entries; their conditions need not be identical. Equal values may be shown once. Unmarked numbers belong to inactive results.

The nature of the experiment: FRG1 expression reporter modulators in myotubes – cell-based, C2C12 myotubes, firefly/Renilla luciferase, luminescence, FRG1 inhibition for FSHD, primary screen (AID 1084). Conditions: FRG1 promoter luciferase; higher = more signal, called active from +8 up or from −8 down unless noted.
Take `CCCC=C(CCC)[C@@H](NP(=O)(c1ccccc1)c1ccccc1)c1ccccc1`: the z-score is -0.763.
Take `COC(=O)[C@H]1C(=O)c2ccccc2O[C@@](C(=O)OC)(c2ccccc2)[C@@H]1c1ccccc1`: the z-score was -0.748.
With `C[C@@H]1Cc2c(cnc3c2CN(C)CC3)CO1`, the z-score is -0.989.
For the compound `COc1cc2c(cc1O)C(C)N(C)CC2` (configuration not stated), the z-score was -1.13.
Turning to `CN1CCc2nc(CO)c(CO)cc2C1`, the z-score was 0.294.
On to `COC(=O)C1(C)C=C2C(=C(C)C(=O)C2C)CN1` (configuration not stated), for which the z-score is 3.71.
In the case of `CC1N(P(=O)(c2ccccc2)c2ccccc2)CC(O)(c2ccccc2)CC12CC2` (configuration not stated), the z-score is 2.45 and -0.78.
Next, `OCc1ccc(C2=CC(c3cccs3)N(Cc3cccc(OC(F)(F)F)c3)CC2)cc1` (configuration not stated): -0.39; `CN1CCC(c2ccc(CO)cc2)=CC1C1CC1` (configuration not stated): 0.666; `COC(=O)[C@H]1[C@@H](O)[C@@]2(O)c3c(OC)cc(OC)cc3O[C@@]2(c2ccc(OC)cc2)[C@@H]1c1ccccc1`: 0.128.
Next, `CN1CCC(c2ccc(CO)cc2)=CC1c1cccs1` (configuration not stated): 1.68; `COC(=O)[C@@]1(Cc2ccc(F)cc2)[C@H]2c3cc(C(=O)N(C)C)[nH]c3C[C@H]2CN1C(=O)c1ccccc1`: 0.832 [setting not given].
In the case of `CCCc1cc2c(n1Cc1ccc(C)cc1)C(C)C1CN(C(=O)c3ccccc3)C(C)(C(=O)OC)C21` (configuration not stated), the z-score was -0.876.
The result for `COc1cc2c(cc1O)C=[N+](C)CC2` reads -1.13; that for `CCCc1cc2c(n1Cc1ccco1)C(C)C1CN(C(=O)c3ccccc3)C(C)(C(=O)OC)C21` (configuration not stated), 0.301.
For the compound `CCCC[C@@H]1C[C@H]1[C@@H](NP(=O)(c1ccccc1)c1ccccc1)c1ccc(Cl)cc1`, the z-score is 0.695.
The result for `COC(=O)[C@@]1(Cc2ccccc2)[C@H]2c3cc(C(=O)N(C)C)[nH]c3C[C@H]2CN1C(=O)c1ccccc1` reads 1.82; that for `CCCc1cc2c(n1Cc1cccc(Cl)c1)C(C)C1CN(C(=O)c3ccccc3)C(C)(C(=O)OC)C21` (configuration not stated), 0.703.
Turning to `COC(=O)[C@H]1[C@H](c2ccccc2)C(=O)[C@]2(O)c3ccccc3O[C@@]12c1ccccc1`, the z-score is -2.68.
On to `C[C@H]1O[C@H]2C3=C(C(=O)[C@@H]4O[C@@H]4[C@@H]3O)[C@@H]1[C@@H]1[C@@H](C)OC=C3[C@@H](O)[C@H]4O[C@H]4C(=O)[C@]312`, for which the z-score was -2.19.
Turning to `CCc1cc2c(nc1CC)CCN(CCC(C)=NOC)C2`, the z-score was 2.07.
Take `O=P(c1ccccc1)(c1ccccc1)N1CC2(CC2)CC(O)(c2ccccc2)C1` (configuration not stated): the z-score was -2.28.
Next, `OCc1ccc(C2=CC(C3CC3)N(Cc3sc4ccccc4c3Cl)CC2)cc1` (configuration not stated): -1.71; `C=C(CC1(C(C)NP(=O)(c2ccccc2)c2ccccc2)CC1)c1ccccc1` (configuration not stated): -3.03.
The result for `C=C(CC1(CNP(=O)(c2ccccc2)c2ccccc2)CC1)c1ccccc1` reads -3.35.
The result for `CCOC(=O)[C@H]1CC=C2C(=O)Oc3ccccc3[C@@H]21` reads 0.48; that for `CCOC(=O)[C@H]1CC=C2C(=O)Oc3ccc(Br)cc3[C@@H]21`, -0.818.
For the compound `C[C@@H]1OC=C2[C@@H](O)[C@H]3O[C@H]3C(=O)[C@]23[C@H]1[C@H]1C2=C([C@@H](O)[C@H]4O[C@H]4C2=O)[C@@H]3O[C@@H]1C`, the z-score is -0.165.
For `COC(=O)[C@@]1(Cc2ccccc2)[C@H]2c3cc(C(=O)N(C)C)n(C)c3C[C@H]2CN1C(=O)c1ccccc1`, the z-score was 1.51.
Turning to `c1ccc(-c2cc3c(nc2-c2ccccc2)CCNC3)cc1`, the z-score was -0.148.
Next, `COC(=O)NCC=Cc1nc(CCC=CC(=O)O[C@H]2CC3CC(=O)O[C@@H](C=CCC(C)C)C[C@@H]4CC[C@H](C)[C@@H](C[C@@H](OC)C[C@H](C2)O3)O4)co1`: 0.524; `CCCc1cc2c(n1CCO)C(C)C1CN(C(=O)c3ccccc3)C(C)(C(=O)OC)C21` (configuration not stated): 2.02.
